Laboratory results: ChEMBL document CHEMBL3988442, “University of Dundee, Small-Polar-MMV Screening Library” (2021)

Species on record: Homo sapiens
Test: To identify inhibition of the IFN signalling (Jak-Stat) pathway via expression of an eGFP reporter gene under the control of an IFN-stimulated response element (ISRE) containing MxA promoter.
Type: functional
Set-up: scale not given: direction of the effect not stated beside the values
Settings: 30 µM

Structure (SMILES)	Percent Effect [%]
CC(C)(C)c1cnc(CN2CCCC2Cn2cccn2)o1 (centres undefined)	-9.18
Cc1nc(C)c(C(=O)NCCNC(=O)Cc2ccccc2)s1	11.2
CC(C)NC(=O)c1n[nH]c(-n2cnnc2)n1	2.63
CC(C)C1CN(C(=O)c2ccc(N3CCCC3)nc2)CCS1 (centres undefined)	-12.6
O=C(NC1CC1)[C@@H]1CCO[C@@H]2CCN(Cc3ccsc3)C[C@H]21	3.93
Cc1cc(CN(C)C2CCCN(c3cccnn3)C2)on1 (centres undefined)	-1.53
CN(Cc1ccc(F)cc1)C(=O)CN1CCOC(Cn2cncn2)C1 (centres undefined)	36
CC(C)COC(C)C(=O)NCc1cc(F)cc(F)c1 (centres undefined)	21.9
COCCC(=O)N1CCN(C)c2ncccc2C1	2.13
Cn1cc(N2CCC3(CCN(Cc4nccs4)C3)C2=O)cn1 (centres undefined)	-1.48
O=C(CCc1nccs1)N1CCN(c2ccccc2F)CC1	5.18
CNC(=O)CCNC(=O)c1cccc(Cn2nc(C)cc2C)c1	15.9
Cc1cc(C)cc(OCCC(=O)N2CCCC(n3cncn3)C2)c1 (centres undefined)	4.81
O=C(CSc1ccccc1Cl)NS(=O)(=O)c1ccc2c(c1)OCCO2	4.4
O=c1ccc(-c2cccs2)nn1CN1CCCCCC1	-1.68
O=C(NCCOc1ncc(Cl)cc1Cl)c1ccncc1	14.8
COc1cccc(OCC2CCCN(C(=O)c3cnc(C)nc3O)C2)c1 (centres undefined)	-19
CCc1cccc(NS(=O)(=O)c2cc3c(c(C(=O)O)c2)OCCO3)c1	-2.39
CC(C)S(=O)(=O)NCC1CCCN(C(=O)c2ccc3c(c2)OCCO3)C1 (centres undefined)	5.65
Cc1cnccc1CN1C[C@@H](O)[C@H](Oc2cccc(F)c2)C1	16.3

Structure (SMILES)	Percent Effect [%]
CC1CN(C(=O)NCCCn2cncn2)CCO1 (centres undefined)	-1.05
CCCc1nc(CN2CCOC(CNc3cccnn3)C2)cs1 (centres undefined)	7.16
Cc1ccc(NC2CCN(C(=O)c3cccn3C)CC2)nn1	26.6
Cc1ccc(CNC(=O)Cn2ncc3c2c(C)nn3C)cc1	6.77
O=C(N[C@@H]1CN(Cc2ccccc2)C[C@@H]2CCCO[C@@H]21)C1CC1	-2.02
Fc1ccc(OCCCN2CCOC(Cn3cncn3)C2)cc1 (centres undefined)	2.48
Cc1cc(C)c(CNC(=O)NCC(O)c2cccc(F)c2)c(=O)[nH]1 (centres undefined)	7.32
O=C(CCn1ccc2cc(Br)ccc21)NCc1ccc(C(=O)O)cc1	10.9
O=C(NCc1ccc(OCC2CC2)nc1)c1c(F)cccc1F	11.7
CSc1nccn1-c1cccc(C(=O)NCCCN2CCOCC2)c1	5.76
CC(C)c1nn(C)c(N(C)C)c1CNCc1ccc2c(c1)OCO2	-9
CC(Oc1ccccc1C(F)(F)F)C(=O)NCC(N)=O (centres undefined)	-26.2
O=c1n(CCSCc2ccccc2F)nc2ccccn12	16.8
Cc1noc(C)c1C1CCCN1C(=O)CN1CC2(CCNCC2)OC1=O (centres undefined)	-4.21
CN(CC1CCCO1)C1CCN(CCc2ccccn2)CC1 (centres undefined)	7.31
N#Cc1cccc(S(=O)(=O)NC(=O)COC2CCCC2)c1	0.622
COc1cccc(OCC(=O)NS(=O)(=O)c2ccc(C)s2)c1	15.6
Cn1ccnc1-c1ccccc1C(=O)N1CCc2c(nc(N)[nH]c2=O)C1	5.31
CN(C)C(=O)CN1C[C@@H]2CC[C@H](C1)N(C(=O)CCn1cncn1)C2	-15.8
